Source: PubChem BioAssay (National Center for Advancing Translational Sciences (NCATS))
EPAC1 antag – blocks human EPAC1 exchange factor; O95398; EPAC1 GEF assay, Rap1b-BODIPY-GDP exchange fluorescence; Potency, µM (series often up to 115 µM), inactives show top-dose activity change, negative = inhibition, usual class: inhibitors; 0.14% of 360,000 active;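 note: plate controls were vehicle for no effect and positive control for full effect; nearly all actives have a fitted effect of over 50% in size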
EPAC2 agonist – EPAC2 (human) agonism | EPAC2 activation, biochemical qHTS; response scale: 100% = 6.5 mM cAMP response | Q8WZA2 | Potency, µM (series often up to 154 µM), for inactives: top-dose activation, most hits filed as activators | 0.079% of 360,000 active | AID 720711; note: nearly all actives have a fitted effect of over 50% in size
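In this primary screen, activation is scored as increased exchange of BODIPY-GDP from Rap1B by 100 nM EPAC2, with 50 uM GDP as competitor. Signal is normalized to the 6.5 mM cAMP agonist control.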
EPAC1 agonist – EPAC1 (human) agonism; O95398; EPAC1 agonist qHTS, biochemical assay; response scale: 100% = response to 6.5 mM cAMP; Potency, µM (highest dose often 154 µM), for the others: at the highest dose activation, most hits filed as activators; 0.073% of 360,000 active; AID 720707; note: nearly all actives have a fitted effect of over 60% in size
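Nucleotide exchange by EPAC1 (100 nM) on Rap1B–BODIPY-GDP (250 nM) in the presence of 50 uM GDP is tracked fluorescently at 480/540 nm over 30 min. Signals are normalized to a 6.5 mM cAMP control.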
VDR inhibitor – blocks the human vitamin D receptor | 0.93% of 400,000 active | VDR-SRC2-3 peptide fluorescence polarization, 2 h | Potency, µM, inactives show max response, negative = inhibition, most hits filed as inhibitors | AID 504847; note: % is set by controls: 0 for no effect and ±100 for the full control effect
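Compounds are added to VDR with labelled SRC2-3 coactivator peptide and held 2 h at room temperature. Inhibition of the VDR–peptide interaction is then read as a change in fluorescence polarization.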
USP1-UAF1 inh – blocks the human USP1/UAF1 deubiquitinase complex | Potency, µM (doses to about 57.1 µM), for inactives: at the top dose activity change, negative = inhibition, most hits filed as inhibitors | recombinant USP1/UAF1, Ub-Rhodamine cleavage fluorescence | 0.23% of 390,000 active | O94782; note: % is set by controls: 0 for no effect and ±100 for the full control effect; nearly all actives have a fitted effect of over 60% in size
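Step one: compound is pinned into 1nM USP1/UAF1 in HEPES pH 7.8 buffer with TCEP. Step two: 15 min room-temperature incubation. Step three: Ub-Rho (150nM final) starts cleavage, tracked by fluorescence over six one-minute reads.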
EPAC2 antagonist – blocks human EPAC2 exchange factor; Potency, µM (titrated, usually from 114 µM), without a hit: top-dose activity, negative = inhibition, usual class: inhibitors; 0.18% of 360,000 active; EPAC2 GEF exchange of Rap1B-BODIPY-GDP, fluorescence; note: % is set by controls: 0 for no effect and ±100 for the full control effect; nearly all actives have a fitted effect of over 45% in size
The depositor's hits bear a star; i = inactive; ? = inconclusive; · = no result shown; ! = a repeat was not active; [ ] = another dose, or the depositor's remark. In the library only some 1.2% were active in any assay of this set; here they are far more common. Calls come from the whole dose curve; as a rule, active = well fitted curve in the direction sought with a large enough effect; inconclusive = small, poorly fitted or top-dose-only effect, or another doubt; inactive = no such curve, though single readings can be large; an effect the other way counts as inactive or inconclusive. Potency is the fitted concentration of half-maximal effect.

SMILES	EPAC1 antag	EPAC2 agonist	EPAC1 agonist	VDR inhibitor	USP1-UAF1 inh	EPAC2 antagonist
CN1CCN(CCCN2c3ccccc3Sc3ccc(Cl)cc32)CC1	-28%	1%	-9%	?	-15%	13µM*
CCCCCCCC1CC(/C(C)=N/NC(N)=O)OC1=O (stereo unspecified)	-10%	-1%	-6%	45µM*	-18%	2%
CC(=O)Nc1ccc(NC(=O)c2nc(S(=O)(=O)Cc3ccccc3)ncc2Cl)cc1	-13%	4%	1%	-22%	-16%	-8%
O=c1oc2c(CN3CCCCC3)c(O)ccc2cc1-c1nc2ccccc2[nH]1	15%	30%	22%	4%	28µM*	33%
Cc1ccccc1C1CC(=O)Oc2cc(C)c(Cl)c(C)c21 (stereo unspecified)	·	·	·	-1%	·	·
Cn1c(NCCN(CCO)CCCc2ccc([N+](=O)[O-])cc2)cc(=O)n(C)c1=O	21%	-2%	-14%	50µM*!	-13%	-1%
Cc1ccccc1-c1cncnc1Nc1ccc(F)cc1	·	·	·	-10%	·	·
COc1ccc(/C=C(\C#N)C(=O)Nc2cc(S(=O)(=O)N3CCOCC3)ccc2N2CCCC2)cc1	0%	-1%	-10%	35µM*	-24%	8%
CN1CC[C@@]2(CCCN(C(=O)c3cccc(F)c3)C2)C1	·	·	·	-2%	·	·
CCOc1cc(/C=C2\C(=O)N(c3cccc(C(F)(F)F)c3)C(=O)c3ccccc32)ccc1O	6%	-5%	2%	?	?	-8%
Cc1cnc(CNc2nc(-c3ccc(C(=O)N(C)C)cc3)nc3ccccc23)cn1	·	·	·	-14%	·	·
Cc1nn(-c2ccccc2)c(OC(=O)c2ccccc2Br)c1S(=O)(=O)c1ccccc1	·	·	·	7%	-30%	·
Cc1ccc(-n2c(N)c(C(N)=O)sc2=S)cc1	-21%	-1%	4%	71µM*	-5%	7%
CC(=O)Oc1c(Sc2ccccc2[N+](=O)[O-])c(C)nn1C(C)(C)C	?	8%	10%	-28%	-21%	50µM*
CC[C@@]1([C@@H]2O[C@@H]([C@H]3O[C@@](O)(CO)[C@H](C)C[C@@H]3C)C[C@@H]2C)CC[C@@H]([C@]2(C)CCC3(C[C@H](O)[C@@H](C)[C@@H]([C@@H](C)[C@@H](OC)[C@H](C)C(=O)O)O3)O2)O1 (stereo partly specified)	·	·	·	0%	·	·
O=C(NCc1cccc(F)c1)c1cccc2c1C(=O)c1ccc(N3CCC(Cc4ccccc4)CC3)cc1S2(=O)=O	113%	-75%	-69%	-11%	7.9µM*	117%
CC(OCc1ccccc1)C(NC(=O)OC(C)(C)C)C(=O)NC1COC2CC(n3cc(F)c(=O)[nH]c3=O)OC12 (stereo unspecified)	·	·	·	-27%	·	·
CC1(C)OC(=O)C2(Cc3cc([N+](=O)[O-])ccc3N3CCCCC32)C(=O)O1 (stereo unspecified)	·	·	·	-10%	·	·
Clc1nc(NCC2CCCO2)c2[nH]cnc2n1 (stereo unspecified)	·	·	·	-26%	·	·
O=C(CSC1=NCCS1)c1ccc(Cl)cc1	2%	-2%	-7%	79µM*	-8%	-3%
O=C(COC(=O)C1CCN(c2ccc(C(F)(F)F)cn2)CC1)Nc1ccc(Cl)cc1	-22%	3%	6%	-17%	-14%	-10%
CC(=O)[C@@]1(O)Cc2c(O)c3c(c(O)c2[C@H](O[C@H]2C[C@H](N)[C@H](O)[C@H](C)O2)C1)C(=O)c1ccccc1C3=O	143%	?	28µM*	·	·	178%
COc1ccc2c(c1OC)C(=O)N1N=C(c3ccc(-c4ccccc4)cc3)CC21 (stereo unspecified)	-9%	0%	5%	-9%	-6%	3%
COc1ccccc1NC(=O)CCn1nc(-c2ccccc2)c2ccccc2c1=O	·	·	·	56µM*	-29%	·
COC(=O)c1cccc(NS(=O)(=O)c2cccs2)c1C	-7%	11%	-1%	2%	-1%	-3%[57.1 µM]
